An excerpt weighted towards active compounds, which were near 2.1% of everything screened.
Abeta yeast res = compounds reversing amyloid beta toxicity in yeast; actives 0.063% (n = 410,000); Potency, µM (series often up to 46.1 µM), usual class: activators; yeast expressing A-beta42, growth rescue, OD600, 48 h; response scale: 0% DMSO, 100% iron-clioquinol control; AID 1347071; note: nearly all actives have a fitted effect of over 55% in size
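Yeast growth medium received pinned compounds, then yeast cells expressing toxic A-beta were added; plates incubated at 30 C for 48 hr. Growth read as absorbance at 600 nm, normalized to DMSO and equimolar FeCl3 plus clioquinol controls.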
TDP-43 yeast inh = TDP-43 toxicity inhibition in yeast. TDP-43 expressing yeast growth rescue, BacTiter-Glo, 24 h. Potency, µM (series often up to 46.1 µM), for inactives: top-dose growth rescue (activation), usual class: activators. actives 1.8% (n = 410,000). AID 652104; note: % of control where 0% means no effect; nearly all actives have a fitted effect of over 50% in size
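In this qHTS, compounds that restore growth of yeast expressing TDP-43 appear as activators. Cells (OD600=0.02, galactose medium, raffinose-pregrown) are incubated with compound 24 hr at 30 deg C and growth is quantified by BacTiter-Glo.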
aSyn yeast inh = inhibitors of alpha-synuclein toxicity in yeast | AID 652106 | Potency, µM (highest dose often 46.1 µM), for inactives: at the highest dose growth rescue (activation), usual class: activators | Yeast expressing alpha-synuclein, growth rescue, BacTiter-Glo, 24 h | actives 0.14% (n = 370,000); note: % of control where 0% means no effect; nearly all actives have a fitted effect of over 65% in size
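Readout is rescue of growth in alpha-synuclein-expressing yeast, so inhibitors of toxicity appear as activators. Growth after 24 hr at 30 deg C in galactose medium is quantified by luminescence.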
FUS suppressor = rescues growth of FUS-expressing yeast | S. cerevisiae FUS-expressing, growth rescue, OD600, 24 h | Potency, µM (doses to about 76.6 µM), usual class: activators | actives 0.24% (n = 390,000);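 note: plate controls were DMSO vehicle for no effect and reference control for full effect; nearly all actives have a fitted effect of over 55% in size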
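Cultures pregrown in 2.5% raffinose medium are shifted to minimal medium containing 2% galactose to express toxic FUS. Compounds are tested at several concentrations. After 24hr at 30C, growth is quantified at 600 nm absorbance.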
Starred values were filed as active, the others as inactive; ! = a repeat was not active; [ ] = dose if it differs, or a comment. Calls come from the whole dose curve; as a rule, active = well fitted curve in the direction sought with a large enough effect; inconclusive = small, poorly fitted or top-dose-only effect, or another doubt; inactive = no such curve, though single readings can be large; an effect the other way counts as inactive or inconclusive. Potency is the fitted concentration of half-maximal effect.

What do the screens show for `O=C1C=C(c2ccccc2)OC(c2ccccc2)O1` (configuration not stated)?
Abeta yeast res: inactive; TDP-43 yeast inh: 13µM*; aSyn yeast inh: 11%; FUS suppressor: inactive

What do the screens show for `Cc1ccc(-c2noc(CNC(=O)c3ccccc3)n2)cc1`?
Abeta yeast res: inactive; TDP-43 yeast inh: -1%; FUS suppressor: inactive

What do the screens show for `O=C(c1cc(-c2ccccc2O)on1)N1CCc2ccccc2C1`?
Abeta yeast res: inactive; TDP-43 yeast inh: 20%; aSyn yeast inh: 1%; FUS suppressor: inactive

What do the screens show for `CCCCN1C(=O)C(O)(CC(=O)c2ccc(C(C)(C)C)cc2)c2ccccc21` (configuration not stated)?
Abeta yeast res: inconclusive; TDP-43 yeast inh: 22%; FUS suppressor: inconclusive

How did CCc1ccccc1Nc1nc2ccccc2n2cnnc12 do in these assays?
Abeta yeast res: inactive; TDP-43 yeast inh: 13µM*; FUS suppressor: inactive

What do the screens show for `Cc1ccc(C(=O)N2CCc3cc(CNC(=O)COc4ccccc4)ccc32)cc1`?
Abeta yeast res: inactive; TDP-43 yeast inh: inconclusive; FUS suppressor: inactive

How did Cc1ccc(C)c(S(=O)(=O)N2CCN(c3nc(-c4cccnc4)nc4ccccc34)CC2)c1 do in these assays?
Abeta yeast res: inactive; TDP-43 yeast inh: 16µM*; aSyn yeast inh: 9%; FUS suppressor: inactive

How did Cc1ccc(SCC(=O)OC(C)C(=O)N2CCc3ccccc32)cc1 (configuration not stated) do in these assays?
Abeta yeast res: inactive; TDP-43 yeast inh: -2%; aSyn yeast inh: 1%; FUS suppressor: inactive

What do the screens show for `COc1ccc(Nc2nc(C)c(-c3ccccc3)s2)cc1`?
Abeta yeast res: inactive; TDP-43 yeast inh: 13µM*; aSyn yeast inh: -18%

How did O=C(NCCCc1ccccc1)[C@H](Cc1c[nH]c2ccccc12)NC1(C(=O)NCCc2c[nH]c3ccccc23)CCOCC1 do in these assays?
FUS suppressor: 22µM*

What do the screens show for `C1=Cc2ccccc2/C1=C\c1cccc(/C=C2\C=Cc3ccccc32)c1`?
aSyn yeast inh: -3%

Results for Cc1nc(-c2nc(-c3c(C(=O)NN)noc3C)cs2)cs1 ?
Abeta yeast res: inactive; TDP-43 yeast inh: -16%[0.397 µM]; aSyn yeast inh: -7%; FUS suppressor: inactive

How did Cc1ccc(CS(=O)(=O)c2ncc(Cl)c(C(=O)Nc3nc4ccc(C)cc4s3)n2)cc1 do in these assays?
Abeta yeast res: inactive; TDP-43 yeast inh: inconclusive; FUS suppressor: inactive

What do the screens show for `Cc1cccc(OCC(=O)Nc2cccc(C(=O)OCc3cc(=O)n4c(C)csc4n3)c2)c1`?
Abeta yeast res: inactive; TDP-43 yeast inh: 4%; FUS suppressor: inactive

Results for Cc1ccc(C)c(N2CCN(C(=O)CCS(=O)(=O)c3cc4c(cc3Cl)NC(=O)CO4)CC2)c1 ?
Abeta yeast res: inactive; TDP-43 yeast inh: 12%; aSyn yeast inh: 2%; FUS suppressor: inconclusive

How did Cc1nc2c(-c3ccccc3)c(C)nn2c(C)c1CCC(=O)N1CCN(c2ccc(F)cc2)CC1 do in these assays?
Abeta yeast res: inactive; TDP-43 yeast inh: 14µM*; FUS suppressor: inactive

Results for COC(=O)N[C@@H]1C[C@H]2[C@@H]3CC[C@H]4C[C@@H](OC)CC[C@]4(C)[C@H]3CC[C@@]12C ?
Abeta yeast res: inactive; TDP-43 yeast inh: 28µM*; aSyn yeast inh: -18%; FUS suppressor: inactive

How did CC1(C(=O)NS(=O)(=O)c2ccc(C#N)cc2)CCN1C(=O)C1(c2ccc(Cl)cc2)CCC1 (configuration not stated) do in these assays?
Abeta yeast res: inactive; TDP-43 yeast inh: 24%; aSyn yeast inh: -4%; FUS suppressor: inactive

Results for CCCCc1ccc(-n2nc3ccc(NC(=O)c4cc5ccccc5o4)cc3n2)cc1 ?
Abeta yeast res: inactive; TDP-43 yeast inh: inconclusive; FUS suppressor: inconclusive

Results for COc1cc2nc(N3CCCN(C)CC3)nc(NC3CCOCC3)c2cc1OC ?
aSyn yeast inh: -4%

Results for O=C(Nc1cc(C(=O)N2CCN(c3ccccc3)CC2)ccc1Cl)c1cccs1 ?
Abeta yeast res: inactive; TDP-43 yeast inh: 13µM*; aSyn yeast inh: -7%

How did O=C(NCc1ccccc1)C1Cc2c(-c3ccc(Cl)cc3)ccnc2O1 (configuration not stated) do in these assays?
Abeta yeast res: inactive; TDP-43 yeast inh: 20µM*; aSyn yeast inh: inconclusive; FUS suppressor: inactive

How did Cc1ccccc1N1C(=O)CC(N2CCC(C(N)=O)CC2)C1=O (configuration not stated) do in these assays?
Abeta yeast res: inactive; TDP-43 yeast inh: 16µM*; aSyn yeast inh: -89%; FUS suppressor: inactive
